High-throughput results as filed in PubChem BioAssay.
Only a selection was taken, and hits are over-represented in it overall.
IDE exosite FP: displaces the probe from the exo-site of human IDE | purified IDE, FL-6b probe fluorescence polarization; stronger effect = lower value | hit rate 6.3% among 17,000 | P14735 | z-score at 20 µM | AID 1259349;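 active = z-score of -3 or lower, meaning strong loss of probe binding signal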;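 also: His-tagged human IDE residues 42-1019 made in E. coli with 30 nM FL-6b probe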
Target sequence (P14735 42-1019 limits assumed): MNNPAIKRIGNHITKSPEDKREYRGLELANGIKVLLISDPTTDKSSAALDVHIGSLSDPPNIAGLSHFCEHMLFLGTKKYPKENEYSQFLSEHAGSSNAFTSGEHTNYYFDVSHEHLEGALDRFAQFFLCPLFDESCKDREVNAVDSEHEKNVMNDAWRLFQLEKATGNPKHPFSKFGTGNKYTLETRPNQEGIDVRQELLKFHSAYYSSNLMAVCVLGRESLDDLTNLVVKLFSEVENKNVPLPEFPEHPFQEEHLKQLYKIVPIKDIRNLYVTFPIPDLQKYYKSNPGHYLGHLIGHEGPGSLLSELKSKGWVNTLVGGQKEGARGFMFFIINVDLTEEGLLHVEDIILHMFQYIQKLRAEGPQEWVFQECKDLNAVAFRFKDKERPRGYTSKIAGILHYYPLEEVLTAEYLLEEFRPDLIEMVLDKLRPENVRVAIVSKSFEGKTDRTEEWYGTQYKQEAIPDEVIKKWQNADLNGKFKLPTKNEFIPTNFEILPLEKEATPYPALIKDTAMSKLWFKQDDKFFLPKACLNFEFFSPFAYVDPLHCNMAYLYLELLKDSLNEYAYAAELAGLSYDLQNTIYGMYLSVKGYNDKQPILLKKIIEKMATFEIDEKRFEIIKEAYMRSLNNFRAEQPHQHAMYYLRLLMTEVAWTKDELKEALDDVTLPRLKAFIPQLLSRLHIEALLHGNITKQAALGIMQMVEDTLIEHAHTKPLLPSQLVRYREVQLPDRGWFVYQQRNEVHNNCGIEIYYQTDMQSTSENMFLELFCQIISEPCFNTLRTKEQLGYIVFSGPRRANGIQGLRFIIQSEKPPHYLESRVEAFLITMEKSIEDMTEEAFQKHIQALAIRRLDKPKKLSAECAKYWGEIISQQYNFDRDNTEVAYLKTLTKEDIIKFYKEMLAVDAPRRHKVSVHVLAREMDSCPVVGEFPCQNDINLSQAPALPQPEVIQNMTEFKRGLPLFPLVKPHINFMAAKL
The depositor's hits bear a star; ! = not active in a repeat.

SMILES	IDE exosite FP
CCCC(=O)Nc1ccc2c(c1)C(=O)N(C)[C@@H]1CC[C@@H](CC(=O)NCc3cccc(F)c3)O[C@@H]1CO2	-0.59
CCS(=O)(=O)N1CCCCN2[C@H](CO)[C@H](c3ccc(-c4ccccc4C)cc3)[C@H]2C1	-8.3*
O=C(C1CCOCC1)N1C[C@@H]2N[C@H](C1)C2c1ccc(/C=C/c2ccccc2)cc1 (some centres not stated)	-7.6*!
COc1ccc(-c2ccc([C@H]3[C@@H](CO)N4CCCCN(C(=O)NC(C)C)C[C@H]34)cc2)cc1	-1.7
COc1ccc(-c2ccc(C3[C@@H]4CN(Cc5ccccn5)C[C@H]3N4)cc2)cc1 (some centres not stated)	3.7
CC(C)CC#Cc1ccc([C@H]2[C@H](CO)N3C(=O)CN(C(=O)c4cnccn4)C[C@@H]23)cc1	0.23
CN1C(=O)c2cc(NS(=O)(=O)c3cccc(F)c3)ccc2OC[C@H]2O[C@H](CC(=O)NCCN3CCCCC3)CC[C@H]21	-0.83
CN(C)CC#Cc1ccc([C@@H]2[C@@H](CO)N3CCCCN(C(=O)NC4CCCC4)C[C@H]23)cc1	2.1
Cc1ccccc1S(=O)(=O)N1CC(=O)N2[C@@H](CO)[C@H](c3ccc(C#CCC4CCCC4)cc3)[C@@H]2C1	5
O=C(c1ccc(F)cc1)N1CCCCN2[C@@H](CO)[C@H](c3ccc(C#CC4(O)CCCC4)cc3)[C@@H]2C1	5.8
C/C=C/c1ccc([C@H]2[C@@H](CO)N(C(=O)C3CCC3)[C@H]2CNC(=O)CN(C)C)cc1	3.4
O=C(Nc1ccccc1F)N1CC(=O)N2[C@H](CO)[C@@H](c3ccc(-c4ccccc4)cc3)[C@H]2C1	-1.4
Cc1cccc(-c2ccc([C@H]3[C@H](CO)N4CCCCN(Cc5ccncc5)C[C@@H]34)cc2)c1	-3.7*
COc1ccccc1NC(=O)N1CCCCN2[C@H](CO)[C@@H](c3ccc(-c4cccc(F)c4)cc3)[C@@H]2C1	3
CCCC(=O)N1CC2(C1)CN(Cc1ccccc1F)[C@@H](CO)c1c2c2ccc(OC)cc2n1C	-0.33
CNC(=O)C[C@@H]1CC[C@H]2[C@H](COc3ccc(NC(=O)c4ccccc4F)cc3C(=O)N2C)O1	0.09
C[C@@H]1CN([C@H](C)CO)C(=O)c2cc(NS(=O)(=O)c3cn(C)cn3)ccc2O[C@H]1CN(C)S(=O)(=O)c1ccc(F)cc1	-4.5*
O=C(CC1CC1)N1CC[C@@H]2[C@H]1c1cc(-c3ccc(F)cc3)ccc1N[C@@H]2CO	1.2
OC[C@@H]1[C@H](c2ccc(C#Cc3ccccc3F)cc2)[C@H]2CN(CC3CCOCC3)CCCCN12	-2.3
O=C(C1CC1)N1CCCCN2[C@H](C1)[C@@H](c1ccc(C#CC3CCCC3)cc1)[C@@H]2CO	3
CC(C)C#Cc1ccc([C@@H]2[C@@H](CO)N3C(=O)CN(C(=O)Cc4cccnc4)C[C@H]23)cc1	4.9
Cn1cnc(S(=O)(=O)N2CCCCN3[C@H](CO)[C@H](c4ccc(C5=CCCCC5)cc4)[C@@H]3C2)c1	-0.73
COCC(=O)N1CC(=O)N2[C@H](CO)[C@@H](c3ccc(C#CCc4ccccc4)cc3)[C@@H]2C1	-3
COc1ccc(C#Cc2ccc([C@@H]3[C@@H](CO)N4CCCCN(C(=O)Nc5cccc(F)c5)C[C@@H]34)cc2)cc1	4.8
O=C(CN1CCOCC1)N1CC[C@H]2[C@H](CO)Nc3ccc(Br)cc3[C@H]21	1.6
SMILES	IDE exosite FP
O=C(CC1CC1)N1CC(=O)N2[C@H](CO)[C@@H](c3ccc(-c4ccccc4)cc3)[C@@H]2C1	-5.8*
O=C(CC1CC1)N1CC(=O)N2[C@H](C1)[C@@H](c1ccc(-c3ccccc3)cc1)[C@@H]2CO	-8.9*
N#C[C@H]1[C@@H](c2ccc(-c3ccc(F)cc3)cc2)[C@H](CO)N1c1nc(-c2ccccc2)cs1	2.8
COc1ccccc1-c1ccc([C@H]2[C@H](CO)N3CCCCN(S(=O)(=O)c4cn(C)cn4)C[C@@H]23)cc1	0.67
Cn1cnc(S(=O)(=O)N2CCCCN3[C@H](CO)[C@@H](c4ccc(-c5ccccc5F)cc4)[C@@H]3C2)c1	-11*
C/C=C/c1ccc([C@H]2[C@@H](CO)N3CCCCN(S(=O)(=O)c4ccc(F)cc4)C[C@H]23)cc1	4.4
O=C(c1cccnc1)N1CC(=O)N2[C@H](CO)[C@H](c3ccc(-c4cccnc4)cc3)[C@H]2C1	-0.66
COc1cccc(-c2ccc(C3[C@H]4CNC[C@@H]3N4Cc3cncnc3)cc2)c1 (some centres not stated)	1.9
O=C(c1ccccc1)N1CC(=O)N2[C@H](CO)[C@@H](c3ccc(/C=C/c4ccccc4)cc3)[C@H]2C1	-0.53
COc1ccc2c3c(n(C)c2c1)[C@H](CO)N(C)CC31CCN(C(=O)NC(C)C)CC1	-1.7
COc1ccccc1NC(=O)N1CC(=O)N2[C@H](CO)[C@H](c3ccc(-c4cccc(C)c4)cc3)[C@@H]2C1	-3.7*
O=C(c1ccccn1)N1CC(=O)N2[C@H](C1)[C@@H](c1ccc(C#Cc3ccccc3)cc1)[C@@H]2CO	-2.9
C/C=C/c1ccc([C@H]2[C@@H](CNC(C)C)N(Cc3cccnc3)[C@H]2CO)cc1	5.6
CC(C)NC(=O)N1CCCCN2[C@H](CO)[C@H](c3ccc(Br)cc3)[C@H]2C1	2.4
O=C(c1cccnc1)N1CC(=O)N2[C@H](C1)[C@@H](c1ccc(-c3cccnc3)cc1)[C@@H]2CO	-1.9
O=C(C1CC1)N1CC(=O)N2[C@@H](CO)[C@H](c3ccc(C#Cc4cccc(F)c4)cc3)[C@@H]2C1	-5.8*
O=C(C[C@@H]1C=C[C@@H](NC(=O)Cc2ccccn2)[C@H](CO)O1)NCCc1ccncc1	0.25
COc1ccc2c3c([nH]c2c1)[C@H](CO)N(Cc1ccc(Cl)cc1)CC31CN(S(C)(=O)=O)C1	-0.77
Cc1cccc(-c2ccc([C@H]3[C@H](CO)N4C(=O)CN(C(=O)c5ccccc5)C[C@@H]34)cc2)c1	-7.4*
N#C[C@H]1N[C@H](CO)[C@H]1c1ccccc1	3.8
CS(=O)(=O)N1[C@H](C#N)[C@@H](c2ccc(C#CC3CC3)cc2)[C@@H]1CO	-0.77
COc1ccc(-c2ccccc2[C@H]2[C@@H](C#N)N(C(=O)C3CC3)[C@H]2CO)cc1	3
COCC(=O)N1CCCCN2[C@@H](CO)[C@H](c3ccc(-c4ccccc4)cc3)[C@@H]2C1	0.00094
COc1cccc(-c2ccc([C@H]3[C@H](CO)N4C(=O)CN(C(=O)C5CC5)C[C@@H]34)cc2)c1	-7.5*
COCC(=O)N(C)C[C@H]1[C@H](c2ccc(-c3ccccc3)cc2)[C@H](CO)N1C(C)=O	2.4
CN1CCCCN2[C@H](CO)[C@H](c3ccc(-c4cccnc4)cc3)[C@H]2C1	1.6
N#C[C@@H]1[C@H](c2ccc(C#Cc3ccc(F)cc3)cc2)[C@@H](CO)N1C(=O)C1CCCC1	-0.026
